Most compounds without a hit are left out; they make up all but 1.4% or so of the library.
RXFP1 ag: activates the human relaxin receptor RXFP1 | AID 2676 | HEK293T-RXFP1 cAMP TR-FRET, 30 min; response scale: percent of porcine relaxin response, buffer zero | Potency, µM (titrated, usually from 57.5 µM), actives largely listed as activators | actives 0.3% (n = 370,000); note: nearly all actives have a fitted effect of over 60% in size
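Agonist response is measured as cAMP accumulation in an RXFP1-transfected HEK293T line under PDE4 inhibition. Values are scaled between buffer-only and 29 nM porcine relaxin, and EC50s come from standard Hill equation fits.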
PTHR1 ag: agonists of human PTHR1 parathyroid hormone receptor; Q03431; HEK293 GP2 PTHR1 cells, GloSensor cAMP luminescence, 1 h; Potency, µM (titrated, usually from 115 µM), actives largely listed as activators; actives 0.075% (n = 410,000); note: nearly all actives have a fitted effect of over 55% in size
Target sequence (Q03431 whole entry, looked up): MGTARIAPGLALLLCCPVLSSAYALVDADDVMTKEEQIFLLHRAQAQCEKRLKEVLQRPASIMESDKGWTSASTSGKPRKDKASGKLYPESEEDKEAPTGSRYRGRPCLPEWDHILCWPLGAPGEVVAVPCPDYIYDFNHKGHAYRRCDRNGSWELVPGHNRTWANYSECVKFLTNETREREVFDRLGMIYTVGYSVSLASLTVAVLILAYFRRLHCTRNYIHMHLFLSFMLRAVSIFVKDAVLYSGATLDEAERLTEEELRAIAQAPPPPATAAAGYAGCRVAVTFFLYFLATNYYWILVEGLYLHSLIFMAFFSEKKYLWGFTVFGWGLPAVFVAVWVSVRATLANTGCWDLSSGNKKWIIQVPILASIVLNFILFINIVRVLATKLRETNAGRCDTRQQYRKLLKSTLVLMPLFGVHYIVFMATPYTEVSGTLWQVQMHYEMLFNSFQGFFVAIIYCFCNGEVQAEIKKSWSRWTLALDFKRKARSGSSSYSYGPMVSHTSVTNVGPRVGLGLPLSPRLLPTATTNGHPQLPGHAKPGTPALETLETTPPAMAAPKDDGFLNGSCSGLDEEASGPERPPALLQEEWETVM
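HEK-293-derived GP2 cells expressing PTHR1 and a GloSensor cAMP reporter, 3,000/well, plated overnight, given luciferin plus IBMX (each 0.5 mM as added) for 1 h at 37 °C, then compound for 1 h at 37 °C. Luminescence was read after 15 min at room temperature.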
Glioma ERSR ind: inducers of ER stress response in human glioma cells; U87-MG GRP78 promoter luciferase reporter, 16 h; Potency, µM, actives largely listed as activators; actives 0.02% (n = 420,000); AID 602332; note: series mostly up to about 76 µM; nearly all actives have a fitted effect of over 35% in size
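Stably transfected U87-MG glioma cells carrying a GRP78-based luciferase sensor; 16 h compound incubation. Luminescence end-point read 10 min after Bright-Glo addition at room temperature.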
RXFP1 antag: antagonists of human relaxin receptor RXFP1; Q9HBX9; HEK293-RXFP1, relaxin-stimulated cAMP HTRF, 30 min; hits give low values; activity change, negative = inhibition, % at 57.5 µM; actives 0.59% (n = 350,000); AID 1259400;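 active = activity change of -60% or lower, but not beyond a set lower limit; inconclusive = change between -60% and -40%, or beyond the set limit; inactive = change above -40%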
KCNH2 WT inh: KCNH2 (human, wildtype) channel inhibition. Q12809. U2OS, BacMam KCNH2, thallium flux FluxOr; hits give low values. activity change, % at 1.84 µM. actives 0.37% (n = 340,000). AID 720551;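 active = maximum activity change below -70%; inconclusive = maximum activity change between -70% and -50%; inactive = maximum activity change above -50%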
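U2OS cells were transduced with wild-type KCNH2 virus (2.03 x 10^8 / mL) for 4 h at room temperature, then cultured overnight at 37 C. Thallium flux was read with FluxOr dye. Rate constants were normalized to DMSO controls.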
KCNH2 3.1 block: blocks the human KCNH2 3.1 channel isoform. U2OS KCNH2 3.1, thallium flux FluxOr; hits give low values. activity change, % (tested at about 1.8 µM). actives 0.95% (n = 340,000);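 active = maximum activity change below -70%; inconclusive = maximum activity change from -70% to -50%; inactive = maximum activity change above -50%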;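 note: thallium influx rate constant from kinetic fluorescence after stimulation buffer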
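U2OS cells transduced with KCNH2 3.1 mutant virus (1.77 x 10^8 /mL, 4 h), plated overnight at 37 C, loaded 45 min with FluxOr dye plus Red40 quencher. Thallium flux rate constant from kinetic reads after stimulation buffer, normalised to controls.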
A number is an active result; . = inactive; ? = inconclusive; / = not tested or not shown. Unless noted, calls come from the whole dose curve; as a rule, active = well fitted curve in the direction sought with a large enough effect; inconclusive = small, poorly fitted or top-dose-only effect, or another doubt; inactive = no such curve, though single readings can be large; an effect the other way counts as inactive or inconclusive.

SMILES	RXFP1 ag	PTHR1 ag	Glioma ERSR ind	RXFP1 antag	KCNH2 WT inh	KCNH2 3.1 block
C=C1C(=O)C23CCC4C(C)(C(=O)OC)CCCC4(C)C2CCC1(O)C3 (stereo unspecified)	/	.	.	-91.6	.	.
O=C(Nc1ccc(N2CCN(Cc3ccccc3)CC2)cc1)c1ccco1	.	.	.	.	.	.
OC(CNC1Cc2ccccc2C1)COc1ccc(Cl)cc1 (stereo unspecified)	.	.	.	/	.	.
COc1ccc(NC(=S)Nc2cccc(C(C)=O)c2)cc1OC	.	.	.	.	.	.
Brc1ccc(-c2ccc(CNCCSc3nnnn3-c3ccccc3)o2)cc1	14µM	.	.	.	/	/
CN(C)S(=O)(=O)c1ccc(-c2csc(N/N=C/c3ccco3)n2)cc1	.	.	.	-71.6	.	.
O=[N+]([O-])c1ccc(N2CCN(Cc3ccc4c(c3)OCO4)CC2)nc1	.	.	.	.	.	.
CCc1ccc2c(CN3CCN(Cc4ccccc4)CC3)cc(=O)oc2c1	.	.	.	.	-141	-120
COc1cccc(C2Nc3c(F)cc(Br)cc3C3C=CCC32)c1OC (stereo unspecified)	.	.	.	.	.	.
O=C1CN=C(Nc2cccc(C(F)(F)F)c2)N1C1CCCC1	.	.	.	.	.	.
COc1ccccc1-c1cn[nH]c1-c1ccc(O)cc1O	.	.	.	.	.	-116
Cc1cc(S(=O)(=O)c2ccc(Cl)cc2)nc(S(=O)(=O)c2ccc(Cl)cc2)c1C#N	/	.	.	.	.	-73
COc1ccc2c(c1)CC(N1CCN(C)CC1)c1cc(OC)ccc1S2 (stereo unspecified)	/	.	.	-115	.	.
CC1(C)COC(Cn2c3ccccc3c3ccccc32)O1 (stereo unspecified)	.	.	.	-65	.	.
CC1CCCN(c2cc3c(cc2F)c(=O)c(S(=O)(=O)c2cccc(Cl)c2)cn3C)C1 (stereo unspecified)	.	.	.	.	/	/
CCOc1ccccc1NS(=O)(=O)c1cccs1	.	.	.	.	.	/
Cc1ccc(/C=N/NC(=O)c2cccs2)cc1[N+](=O)[O-]	.	.	.	/	.	.
CCN(CC)CCN(C(=O)c1ccc2c(c1)CCCC2)c1nc2ccc(F)cc2s1	.	.	.	?	.	.
COc1cccc(N2CCN(C(=O)CCCCCn3c(=S)[nH]c4cc5c(cc4c3=O)OCO5)CC2)c1	?	.	.	?	.	.
CCOc1ccc(-c2nonc2NC(=O)c2oc3cc(C)ccc3c2C)cc1	.	.	.	-65.9	/	/
COc1cccc(-c2nc(CS(=O)(=O)CC(=O)Nc3c(C)cccc3C)c(C)o2)c1	.	.	.	.	.	-104.0
O=C(Nc1nnc(C2=COCCO2)o1)c1ccc(Cl)cc1	.	.	.	.	.	/
CCCC(O)(c1ccc(CC)cc1)C(CN1CCOCC1)c1ccccc1 (stereo unspecified)	.	.	.	-62	.	.
CN1CCC(=O)N([C@H](CSc2ccc(Br)cc2)c2ccccc2)CC1	.	.	.	/	.	-98
Cc1cc(C)cc(NC(=O)CN2CCN(CCN=CC3=C(O)CC(C)(C)CC3=O)CC2)c1	.	.	.	.	.	-93.3
SMILES	RXFP1 ag	PTHR1 ag	Glioma ERSR ind	RXFP1 antag	KCNH2 WT inh	KCNH2 3.1 block
Cc1ccc(N(Cc2ccc(C(=O)NC3CCCCC3)cc2)S(C)(=O)=O)cc1C	.	.	.	.	.	.
O=C(O)c1ccc(COc2ccccc2C=C2C(=O)c3ccccc3C2=O)cc1	.	.	.	-60.3	.	.
COc1ccc(S(=O)(=O)NC2CC(=O)N(c3ccc(C)c(C)c3)C2)cc1 (stereo unspecified)	.	.	.	.	.	.
CNC(=O)[C@H]1O[C@@H](n2cnc3c(NCc4cccc(I)c4)ncnc32)[C@H](O)[C@@H]1O	16µM	.	.	/	.	.
COc1cc(OC)cc(C(=O)Nc2ccc3oc(-c4cccc5c(Br)cccc45)nc3c2)c1	.	.	.	.	/	/
Cc1cccc(Cc2nnc(CCC(=O)N(C)Cc3ccncc3C)o2)c1	.	.	.	.	.	.
CCOC(=O)C1=C(C)NC(C)=C(C(=O)OCC)C1C(=O)OCC(=O)NC(C)c1ccccc1 (stereo unspecified)	.	.	.	.	-104	.
C=CCn1c(=O)[nH]c2cc(C(=O)N3CC=C(c4ccccc4)CC3)ccc2c1=O	.	.	.	-72	.	.
COc1ccc(-c2cn[nH]c2-c2ccc(OCC(=O)NN)cc2O)cc1OC	.	.	.	.	.	.
O=C1Nc2ccccc2C(=O)C1(Cl)Cc1ccccc1 (stereo unspecified)	.	.	.	.	.	.
CCOC(=O)c1nnc(-c2ccc(C)cc2)nc1N1CCSCC1	.	.	.	-68	.	.
COc1cccc(-c2cc(C(=O)N3CCc4ccccc4C3)[nH]n2)c1	.	.	.	.	-302	.
Cc1ccc(S(=O)(=O)N2CCN(CC(=O)Nc3ccc([N+](=O)[O-])cc3)CC2)cc1C	.	.	.	.	-76	-92
COc1ccc(CC(=O)NCCc2csc(-c3ccc(Cl)cc3)n2)cc1	.	.	.	/	/	/
CCCN1CCN(CCNC(=O)Nc2ccccc2Cl)CC1	.	.	.	.	.	.
COc1ccc(NC(=O)Cc2ccc(Cl)c(Cl)c2)cn1	.	.	.	.	.	.
O=C(NCCN1CCN(C(=O)c2ccc([N+](=O)[O-])cc2)CC1)C(=O)Nc1ccc(F)cc1	.	.	.	.	.	?
COc1ccc(NC(=S)Nc2cccc(C)n2)cc1	.	.	.	.	.	.
O=C(CN1C(=O)CCC1=O)Nc1nc(-c2ccccn2)cs1	.	.	.	/	.	-117
Nc1nonc1-n1nnc(C(=O)N/N=C/c2ccccc2F)c1-c1cccs1	.	.	.	.	.	.
CCn1c(NCc2cc(Br)ccc2NS(=O)(=O)c2ccc(C)cc2)nc2ccccc21	.	.	.	.	.	-82
O=C(NNc1cccc(Cl)n1)c1cccnc1Cl	.	.	.	.	/	.
CCCCOc1ccc(C(O)(CCC)CCN2CCOCC2)cc1 (stereo unspecified)	.	.	.	.	.	.
CC(C)N1CCN(c2ccc(C(=O)c3c(-c4ccc(O)cc4)sc4cc(O)ccc34)cc2)CC1	/	/	.	/	/	/

Compound activity as filed in PubChem BioAssay.
